The record followed here is ChEMBL document CHEMBL3433997, “St. Jude Leishmania screening dataset” (2016).

One may read the inhibition as the relative decrease from the control value, in per cent.

Common to all, as to format: functional
In assay [1] the target is Solute carrier family 2, facilitated glucose transporter member 1 (Homo sapiens) (UniProt P11166). Put plainly: ST_JUDE_LEISH: Cytotoxicity at 2uM final concentration against transgenic Leishmania Mexicana promastigotes LmGLUT1 that are glucose transport deficient and complemented with the human glucose transporter GLUT1. Activity is measured by DNA content using SYBR green in vitro.

The target of assay [2] is Hexose transporter 1 (Plasmodium falciparum) (UniProt O97467). The assay is described as follows: ST_JUDE_LEISH: Cytotoxicity at 2uM final concentration against transgenic Leishmania Mexicana promastigotes LmPfHT that are glucose transport deficient and complemented with the Plasmodium falciparum hexose transporter. Activity is measured by DNA content using SYBR green in vitro.

For assay [3], the target named is Glucose transporter (Leishmania mexicana) (UniProt O61059). Put plainly: ST_JUDE_LEISH: Cytotoxicity at 2uM final concentration against transgenic Leishmania Mexicana promastigotes LmGT2 that are glucose transport deficient and complemented with the L. Mexicana glucose transporter 2. Activity is measured by DNA content using SYBR green in vitro.

Solute carrier family 2, facilitated glucose transporter member 1 (Homo sapiens), sequence (P11166 whole entry): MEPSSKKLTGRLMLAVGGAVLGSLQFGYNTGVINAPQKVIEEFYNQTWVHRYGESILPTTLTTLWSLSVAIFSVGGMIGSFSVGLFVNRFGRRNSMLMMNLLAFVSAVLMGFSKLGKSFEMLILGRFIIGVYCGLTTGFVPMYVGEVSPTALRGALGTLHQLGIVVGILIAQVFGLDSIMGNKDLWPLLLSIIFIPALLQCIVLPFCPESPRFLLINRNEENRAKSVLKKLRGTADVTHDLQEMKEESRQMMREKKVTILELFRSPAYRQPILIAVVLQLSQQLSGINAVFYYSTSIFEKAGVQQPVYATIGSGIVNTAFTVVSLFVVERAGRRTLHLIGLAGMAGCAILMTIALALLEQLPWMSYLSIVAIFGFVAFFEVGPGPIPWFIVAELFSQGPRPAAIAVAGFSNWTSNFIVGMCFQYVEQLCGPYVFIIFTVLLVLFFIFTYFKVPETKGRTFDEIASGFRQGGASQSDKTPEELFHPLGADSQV

For the compound `CC(C)N1CCN(c2ccc(OCCCCN3CCN(c4cccc(Cl)c4Cl)CC3)cc2Cl)CC1`, the figures for the inhibition in assay [1], in assay [2] and in assay [3] were -1.28%, 0.44% and -2.3%, respectively.
As to `CC(C)C[C@H](NC(=O)c1ccc(OCCN2CCOCC2)cc1)C(=O)N[C@H](/C=N/N1CCN(C)C1=O)CCc1ccccc1`, the inhibition is 3.09% in assay [1], 5.16% in assay [2] and 3.85% in assay [3].
The corresponding values for `O=C(/C=C/c1ccc(Cl)cc1)NCCCCCN1CCCC(C(=O)Nc2ccc(Cl)cc2)C1` (stereo unspecified) are 3.89%, 5.61% and 3.7%.
The corresponding values for `Cc1nnsc1C(=O)Nc1cccc(-c2ccc(-c3nc4ccccc4[nH]3)cc2)c1` are 7.04%, 9.93% and 4.11%.
`COC(=O)c1cccc(CNCc2cccc(-c3cccc(-c4nc5cccc(C)c5[nH]4)c3)c2)c1`: the inhibition in assay [1] amounted to 9.22%; in assay [2], 8.21%; in assay [3], 6.67%.
The corresponding values for `N#CC(NC(=O)C=Cc1ccccc1)c1ccccc1` (stereo unspecified) are -1%, -2.81% and -0.2%.
The corresponding values for `C=CCOc1ccc(C2C(C(=O)OC)=C(C)NC3=C2C(=O)c2ccccc23)cc1OC` (stereo unspecified) are -0.61%, 4.51% and 1.15%.
The corresponding values for `COc1ccc(Nc2nccc(-c3ccc4c(-c5ccsc5)cnc(N)c4c3)n2)cc1` are 1.99%, 7.26% and 6.65%.
For `Cc1cc2nc(-c3ccc(C(=O)NCc4ccc(Cl)c(Cl)c4)cc3)[nH]c2cc1C`, the inhibition is 4.77% in assay [1], 4.64% in assay [2] and 2.9% in assay [3].
The corresponding values for `CCOc1ccc(-c2n[nH]c(C(F)(F)F)c2-c2ccccc2OC)c(O)c1` are 2.44%, 1.89% and 1.29%.
The corresponding values for `CC(C)(C)c1cc(C(=O)Nc2cccnc2)cc(C(=O)Nc2cccnc2)c1` are 2.58%, 1.97% and 2.38%.
The corresponding values for `COc1ccc2sc(CNCCCNc3cc(=O)c4ccccc4[nH]3)c(Cl)c2c1` are 3.04%, 3.59% and 4.49%.
As for `CCNc1cc(C(=O)N[C@@H](Cc2ccccc2)[C@H](O)CNCc2cccc(OC)c2C)cc(N2CCCCS2(=O)=O)c1`, the inhibition in assay [1] came to 1.82%; in assay [2], 1.66%; in assay [3], 2.02%.
The corresponding values for `CCOC(=O)c1cn(CC)c2cc(N3CCCCC3)c(F)cc2c1=O` are 3.39%, 3.64% and 4.37%.
For the compound `CCCCCN1CCCC(CNS(=O)(=O)c2cccc(C(=O)Nc3ccc(C(F)(F)F)cc3)c2)C1` (stereo unspecified), the results for the inhibition in assay [1], in assay [2] and in assay [3] were 0.67%, -0.91% and -0.09%, respectively.
The corresponding values for `CCOc1cc2ncnc(Nc3ccc(OCc4c(F)cccc4F)c(OC)c3)c2cc1OCC` are 4.53%, 2.29% and 0.2%.
The corresponding values for `O=C(NC1CCN(Cc2ccccc2)CC1)c1ccc(CNC2CCN(Cc3ccccc3)CC2)cc1` are 4.84%, 3.94% and 4.42%.
The corresponding values for `COc1cccc(C(=O)Nc2ccc(Nc3nc(C)cc(N(C)C)n3)cc2)c1OC` are 2.81%, 4.32% and 1%.
`CN(CCN)Cc1cccc(-c2cccc(-c3nc4cc(C(F)(F)F)ccc4[nH]3)c2)c1`: the inhibition in assay [1] is 2.68%; in assay [2], 2.47%; in assay [3], 3.72%.
Regarding `CC(C)(C)OC(=O)NCc1ccc(Nc2nnc(-c3cccc(C(=O)NCc4cc(C(F)(F)F)cc(C(F)(F)F)c4)c3)o2)cc1`, the inhibition was found to be 7.94% in assay [1], 7.58% in assay [2] and 5.41% in assay [3].
As to `COc1ccc(C(C(=O)NC2CCN(C[C@H](O)c3ccnc4ccc(OC)cc34)CC2)N2CCN(c3ccc([N+](=O)[O-])cc3)CC2)cc1` (stereo partly specified), the inhibition in assay [1] stood at 2.67%; in assay [2] it was 1.79%; in assay [3], 2.85%.
`FC(F)(F)c1ccc2[nH]ccc(=NN=Cc3ccc(Cl)cc3)c2c1`: the inhibition in assay [1] is 3.42%; in assay [2], 3.11%; in assay [3], 2.9%.
The corresponding values for `COc1cc(Cc2cnc(N)nc2N)cc(OCCCc2cc(OCc3ccccc3)no2)c1OC` are 10%, 8.52% and 8.73%.
The corresponding values for `COc1cc2nc(Nc3ccc(Oc4ccccc4)cc3)nc(Nc3ccc(Oc4ccccc4)cc3)c2cc1OC` are 6.52%, 3.92% and 6.04%.
The corresponding values for `O=C(/C=C/c1ccc(Cl)c(Cl)c1)N1CCC(CCN2CCC(c3nc4cc(O)ccc4[nH]3)CC2)CC1` are 1.92%, 0.59% and -0.62%.
With `COc1ccc2nccc([C@@H](O)CN3CCC(NCc4cc5c(Cl)cccc5[nH]4)CC3)c2c1`, the inhibition in assay [1] came to 10.6%; in assay [2] it was 14.7%; in assay [3] it was 2.34%.
Take `COc1ccc(CN2CCC(Oc3cccc(NC(=O)c4ccc(C(F)(F)F)cc4)c3)CC2)cc1`: the inhibition in assay [1] is 0.69%; in assay [2] it was 1.18%; in assay [3], 3.45%.
Regarding `Cc1nc(-c2nc(N3CCC(C(N)=O)CC3)ncc2-c2ccsc2)sc1C`, the inhibition in assay [1] worked out at 8.94%; in assay [2], 7.69%; in assay [3] it was 6.73%.
The corresponding values for `CC(=O)Nc1ccc(OCCN(Cc2ccccc2C(F)(F)F)c2ccc(C#N)c(C(F)(F)F)c2)c(Cl)c1` are 2.42%, 2.13% and 2.83%.
The corresponding values for `O=C(/C=C/c1ccc(Cl)c(Cl)c1)NCCCCCN1CCC(C(=O)Nc2cccc(Cl)c2)CC1` are 2.86%, 1.97% and 2.09%.
As to `Cc1nnc(NC(=O)c2cn(-c3ccccc3)nc2-c2ccccc2C)o1`, the values for the inhibition in assay [1], in assay [2] and in assay [3] were 1.69%, 2.78% and 2%, respectively.
The corresponding values for `OCCN1CCN(Cc2ccc(-c3ccc(-c4nc5ccccc5[nH]4)cc3)cc2)CC1` are 12.1%, 9.51% and 7.18%.
For `COc1ccc(CNCc2ccc(-c3ccc(-c4nc5ccccc5[nH]4)cc3)cc2)cc1`, the figures for the inhibition in assay [1], in assay [2] and in assay [3] were 17.8%, 14.9% and 10.5%, respectively.
The corresponding values for `COc1ccc(C(=O)CCc2ccc(O)cc2)cc1` are 1.26%, 1.48% and 2.43%.
The corresponding values for `NC1=NC(c2ccccc2)(c2ccccc2)C(=O)N1Cc1ccccc1Br` are 7.09%, 4.75% and 6.62%.
For `O=C(NCCNc1nc(NCCNC(=O)Nc2ccccc2)c2ccc(=O)n(-c3c(F)cccc3F)c2n1)Nc1ccccc1`, the results for the inhibition in assay [1], in assay [2] and in assay [3] were 2.75%, 1.99% and -0.37%, respectively.
On to `CCCC(C)NC(=O)[C@H](CC1CCCCC1)NC(=O)c1ccc(O)c(-c2ccc(OC)cc2)c1` (stereo partly specified), for which the figures for the inhibition in assay [1], in assay [2] and in assay [3] were 2.7%, 0.19% and 2.85%, respectively.
